In all, about 33,000 sequences were measured (“E-score (-0.5 to 0.5)”: median about -0.053, highest 2% from about 0.37 on). This excerpt belongs to a sample that is enriched for the highest values.

UniProt P0CE41, sequence (P0CE41 whole entry, the tested form may be a part): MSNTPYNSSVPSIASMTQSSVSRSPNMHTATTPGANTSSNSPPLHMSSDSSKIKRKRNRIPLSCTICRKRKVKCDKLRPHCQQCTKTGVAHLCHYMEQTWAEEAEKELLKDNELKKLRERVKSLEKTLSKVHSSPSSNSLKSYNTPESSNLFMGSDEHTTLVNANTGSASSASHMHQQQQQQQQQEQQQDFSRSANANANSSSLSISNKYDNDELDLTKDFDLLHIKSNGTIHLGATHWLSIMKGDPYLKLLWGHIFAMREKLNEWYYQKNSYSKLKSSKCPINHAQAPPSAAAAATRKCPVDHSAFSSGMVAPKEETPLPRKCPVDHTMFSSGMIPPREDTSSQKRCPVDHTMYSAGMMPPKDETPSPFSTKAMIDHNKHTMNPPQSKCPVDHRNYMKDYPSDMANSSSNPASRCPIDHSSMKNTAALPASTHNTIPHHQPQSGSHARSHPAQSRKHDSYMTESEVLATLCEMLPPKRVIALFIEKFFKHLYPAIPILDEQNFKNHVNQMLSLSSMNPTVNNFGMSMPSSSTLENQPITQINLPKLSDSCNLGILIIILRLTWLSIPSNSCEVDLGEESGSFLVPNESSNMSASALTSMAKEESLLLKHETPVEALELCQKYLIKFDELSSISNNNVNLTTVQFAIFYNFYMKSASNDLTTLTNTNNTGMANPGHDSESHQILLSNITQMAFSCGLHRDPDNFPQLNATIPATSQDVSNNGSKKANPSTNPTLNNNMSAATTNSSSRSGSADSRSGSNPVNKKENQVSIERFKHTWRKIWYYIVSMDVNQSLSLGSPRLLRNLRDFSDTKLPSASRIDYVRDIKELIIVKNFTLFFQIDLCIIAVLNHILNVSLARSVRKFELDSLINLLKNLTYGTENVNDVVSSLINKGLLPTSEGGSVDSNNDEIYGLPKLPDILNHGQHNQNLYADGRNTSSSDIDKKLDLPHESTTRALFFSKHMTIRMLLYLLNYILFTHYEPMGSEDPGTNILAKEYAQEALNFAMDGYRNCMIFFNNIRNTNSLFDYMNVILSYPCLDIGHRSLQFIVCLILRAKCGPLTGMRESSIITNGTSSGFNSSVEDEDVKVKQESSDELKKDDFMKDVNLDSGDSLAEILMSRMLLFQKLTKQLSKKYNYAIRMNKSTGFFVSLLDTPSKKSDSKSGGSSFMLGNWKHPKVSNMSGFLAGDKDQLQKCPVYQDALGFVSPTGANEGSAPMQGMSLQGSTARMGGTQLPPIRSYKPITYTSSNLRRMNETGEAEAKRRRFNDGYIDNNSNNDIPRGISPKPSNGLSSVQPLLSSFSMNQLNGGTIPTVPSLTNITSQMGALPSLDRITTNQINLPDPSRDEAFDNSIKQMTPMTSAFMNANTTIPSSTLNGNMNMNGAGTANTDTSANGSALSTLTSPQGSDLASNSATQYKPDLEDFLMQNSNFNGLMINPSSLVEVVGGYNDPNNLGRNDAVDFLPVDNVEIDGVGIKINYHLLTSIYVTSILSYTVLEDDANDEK

The assay deals with Hap1 (UniProt P0CE41). As to the kind of experiment: PBM E-score (8-mer binding enrichment) (E-score (-0.5 to 0.5)); higher = stronger / more preferred TF binding. Particulars: protein concentration: 200 nM; construct: GST-DNA-binding domain. How it is done:
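Universal 'all 10-mer' protein binding microarrays (Agilent AMADID 015681) probed with GST-tagged S. cerevisiae TFs (full-length or DBD) made by in vitro transcription/translation (PURExpress), about 100-200 nM. Bound TF was detected with fluorescent anti-GST. Each ungapped 8-mer (which stands for itself and its reverse complement) is scored by the PBM enrichment score (E-score), a modified Wilcoxon-Mann-Whitney statistic from -0.5 to +0.5, computed with the Universal PBM Analysis Suite. Scale: above 0.35 generally sequence-specific binding.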
Take CGACCGGC: the “PBM E-score” value was 0.232. The value for CCGGAAGC was 0.336; that for CAATTTGC was -0.103. The result for ACCAGACC reads 0.0586. The result for ACCGGCGC reads 0.267; that for GTGAGCAC, -0.232; that for GAAGCATC, -0.0716. Consider ACGACGGA, for which the “PBM E-score” value was 0.199. In the case of ATCGGAGC, the “PBM E-score” value turned out to be 0.396. The result for ATACCGGG reads 0.416; that for ATGGGTGA, -0.0877. On to CTAACCGA, for which the “PBM E-score” value is 0.176. For CAGAGATA, the “PBM E-score” value is -0.182. The result for CCCCCCGA reads 0.253; that for AAATGCTC, 0.0505. The value for CCGAGCGC was 0.384.

For ACAGCACT, the “PBM E-score” value was -0.0793. The result for CTCCGTAA reads 0.296; that for ATCCGATA, 0.453; that for ACGTACAC, -0.181. The value for AGGCCGGC was 0.271.

Turning to AACGGCCG, the “PBM E-score” value was 0.405. The value for ATCACCTG was -0.158; that for AATATCCA was 0.0415; that for ATACCGTA was 0.092. CCACCGAG: the “PBM E-score” value came out at 0.14. Regarding GGCCGATA, the “PBM E-score” value worked out at 0.457. In the case of ATCATCGC, the “PBM E-score” value was determined as 0.0926. The value for AGCGGAGC was 0.223; that for CTACCCGA was 0.161. The value for GGATTTAA was 0.444; that for CCACCGGG was 0.34; that for GGGCCGGA was 0.355. The result for CGGACCCC reads 0.233; that for CACCATCC, 0.0474.

Consider CTACGATA, for which the “PBM E-score” value was -0.179. On to CGGTAATC, for which the “PBM E-score” value was 0.327.

On to CGGAGGTC, for which the “PBM E-score” value was 0.261. On to GAGGAGAC, for which the “PBM E-score” value is -0.0943. TCGGATAA: the “PBM E-score” value worked out at 0.374. The value for CGACCAAC was -0.0313. CTCGAAGA: the “PBM E-score” value is -0.152. The value for GCGATAAC was 0.322; that for CGGATAAA was 0.381. Turning to ACTTCCGG, the “PBM E-score” value came to 0.382.

With ATCCTCAC, the “PBM E-score” value was -0.103. The result for ACATCGCA reads -0.0398; that for AAAAACTC, 0.0741; that for CTTCCGGA, 0.404. Turning to GCATAGGA, the “PBM E-score” value came out at -0.136. The result for CGGACCTA reads 0.425. As to CGCCCGAG, the “PBM E-score” value amounted to 0.396.

For ATTATCGG, the “PBM E-score” value came out at 0.432. The result for CATCTCCC reads 0.104. The result for TCGGAACA reads 0.349; that for AAACCCGA, 0.439; that for TCGGTAAA, 0.249. Regarding CCGGCCTA, the “PBM E-score” value worked out at 0.288.

Turning to ACGATATA, the “PBM E-score” value was -0.0495. The result for CACAGTCA reads -0.284.

Consider GCAGTAGA, for which the “PBM E-score” value was -0.3. The value for CGCCGCCG was 0.276.

ACAGGAAT: the “PBM E-score” value is -0.135. The result for AGATTCTG reads -0.14; that for ATACGGAA, 0.33; that for AGTCAAAG, -0.13.

With ATCGGAAT, the “PBM E-score” value was determined as 0.363.

As for AGCAATAC, the “PBM E-score” value turned out to be -0.0164. Consider ACGATACC, for which the “PBM E-score” value was 0.179. The value for GAGAATGA was -0.137; that for AACGGAGC was 0.241. For AATCACAT, the “PBM E-score” value is 0.0324.

For AACCCCGT, the “PBM E-score” value came out at 0.329. The result for AGCCCCTG reads -0.269; that for AATGTCCT, -0.144.

On to CCGCCCGC, for which the “PBM E-score” value was 0.3. ATCCGCAC: the “PBM E-score” value stood at 0.21.

Regarding GCGGGAAC, the “PBM E-score” value was 0.212. The value for CCACCGGA was 0.432. The result for CCCAGGCG reads -0.125; that for GAATGCAC, -0.00315. Consider AGGCGGTA, for which the “PBM E-score” value was -0.131. The result for GGTTAGCA reads -0.0201.

In the case of TACCGATA, the “PBM E-score” value was determined as 0.378. Turning to CGGCCTTC, the “PBM E-score” value was found to be 0.301. The result for AAGCCTAA reads -0.0872; that for CCATTAGG, -0.215; that for CCGTTCCA, 0.172. The value for AGGACTTA was 0.18; that for GCGATAAA was 0.258. The value for AATGGTGT was -0.0527.

Regarding CGGAGCAA, the “PBM E-score” value was determined as 0.394.

Regarding TAAAGGCA, the “PBM E-score” value is -0.0704.

CATCACAG: the “PBM E-score” value amounted to -0.258. The result for ATCTCTCC reads -0.0103; that for ACTACGGA, 0.238. The result for GAAGACTA reads -0.0051; that for ATCTGCAA, -0.287; that for TCCGAAAA, 0.393. The result for CTCTCGCA reads -0.179; that for AACCGGAC, 0.369; that for CAATCCCG, 0.272.

Turning to AACAGCTT, the “PBM E-score” value was -0.106. The result for AACGCGGG reads 0.267; that for ATCTAAAA, -0.105.

Turning to CATTAGCA, the “PBM E-score” value amounted to -0.142. The value for GATCGAAA was 0.121; that for CGGGCGAC was 0.304; that for CCCCGGAA was 0.272.

With CCCACCGG, the “PBM E-score” value turned out to be 0.374. The result for CGGATATC reads 0.39; that for CTAGCCGA, 0.25. CCGCGGAG: the “PBM E-score” value is 0.352.

(Values after the supplement of paper PMC3334620.)
